The campaign covered roughly 350,000 compounds. About 1,900 (0.54%) were called active. This excerpt belongs to a sample that is enriched for actives. Values without a mark were called inactive.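 How the source made its calls: active means mean inhibition across replicates at least about 35%, with every replicate also reaching that limit (limit read from the data); inconclusive means only one of the two criteria met; inactive means neither criterion met.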

Sequence of Caspase-6 (Homo sapiens) (P55212 24-179 limits assumed): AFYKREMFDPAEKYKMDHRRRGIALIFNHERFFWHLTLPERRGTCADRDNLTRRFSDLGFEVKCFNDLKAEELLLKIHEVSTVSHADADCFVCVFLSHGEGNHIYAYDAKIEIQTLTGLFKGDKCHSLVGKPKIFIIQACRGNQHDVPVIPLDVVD
Sequence of Caspase-6 (Homo sapiens) (P55212 194-293 limits assumed): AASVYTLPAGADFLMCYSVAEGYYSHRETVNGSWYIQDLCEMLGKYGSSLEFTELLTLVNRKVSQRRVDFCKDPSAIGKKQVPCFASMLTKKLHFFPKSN

This experiment addresses Caspase-6 (Homo sapiens) (UniProt P55212). The experiment can be described thus: human caspase-6 inhibitors, primary screen, biochemical, VEID-R110 fluorescence, single point, set 2 (AID 686996).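 Further: 0% = median of neutral control wells and 100% = no fluorescence left.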 As to conditions: purified caspase-6, Z-VEID-R110 cleavage fluorescence; at 12.5 µM; hits give high values.
As a reminder, the inhibition is the relative decrease from the control value, in per cent. For `CC(C(=O)NC1CCS(=O)(=O)C1)N1C(=O)/C(=C/c2ccc(Cl)cc2)SC1=S` (stereo not given), the inhibition is 4.77%.

With `CCC(=O)N(C)C[C@@H]1Oc2cc(C#CCN(C)C)ccc2S(=O)(=O)N([C@H](C)CO)C[C@H]1C`, the inhibition was -0.78%.

`COc1ccc2c3c(n(C)c2c1)[C@@H](CO)N(C)CC31CN(CC2CC2)C1`: the inhibition is -5.67%.

Turning to `COc1ccc2c3c([nH]c2c1)[C@@H](CO)N(S(C)(=O)=O)CC31CN(CC2CC2)C1`, the inhibition was 0.799%.

For `COc1ccc(S(=O)(=O)N(C)C[C@H]2Oc3c(NC(=O)CCCCCC(=O)Nc4ccccc4N)cccc3C(=O)N([C@H](C)CO)C[C@H]2C)cc1`, the inhibition is -1.7%.

In the case of `COc1ccc(NC(=O)N[C@H]2CC[C@@H](CCNS(=O)(=O)c3cccc(Cl)c3)O[C@H]2CO)cc1`, the inhibition was -1.94%.

As to `COc1ccc2c3c([nH]c2c1)[C@@H](CO)N(Cc1ccncc1)CC31CN(C(=O)CN(C)C)C1`, the inhibition was -1.6%.

Regarding `C[C@@H]1CN([C@@H](C)CO)S(=O)(=O)c2ccc(C3=CCCCC3)cc2O[C@@H]1CN(C)C(=O)CN(C)C`, the inhibition was 0.621%.

In the case of `COc1ccc(C#Cc2cccc(-c3nc(C(=O)O)cc4c3[C@@H](CCO)N(S(=O)C(C)(C)C)C4)c2)cc1OC` (stereo not given in full), the inhibition was 35.2% (active).

As to `O=C(Nc1ccc2cn[nH]c2c1)c1ccc(S(=O)(=O)N2CCOCC2)cc1`, the inhibition was 0.612%.

Regarding `CC(C)n1ncc2c(C(=O)NCc3ccccc3CN(C)C)cc(C3CC3)nc21`, the inhibition was -1.64%.

Take `O=C(C1CCCCC1)N1CC(=O)N2[C@H](CO)[C@@H](c3ccc(C#Cc4cccc(F)c4)cc3)[C@@H]2C1`: the inhibition is -1.89%.

For `CC=Cc1ccc2n(c1=O)C[C@@H]1[C@@H](CO)[C@H](C(=O)N(C)C)[C@H]2N1CCc1ccccc1` (mixture of isomers), the inhibition was -1.44%.

Consider `O=C(C[C@@H]1C=C[C@H](NC(=O)C2CCOCC2)[C@H](CO)O1)NCc1ccncc1`, for which the inhibition was -0.812%.

On to `C=C1c2c(Cl)ccc(O)c2C(O)=C2C(=O)[C@]3(O)C(O)=C(C(N)=O)C(=O)[C@@H](N(C)C)[C@@H]3[C@@H](O)C12` (stereo not given in full), for which the inhibition is 73.9% (active).

On to `C[C@H]1CN([C@@H](C)CO)C(=O)Cc2cc(NC(=O)CCCCCC(=O)Nc3ccccc3N)ccc2O[C@H]1CN(C)C(=O)Nc1ccc(F)cc1`, for which the inhibition was 0.452%.

Regarding `CCOc1cc(C(=O)O)ccc1OCCOc1ccccc1`, the inhibition is 35.6% (active).

As to `COc1ccc(NS(=O)(=O)c2cccc3nsnc23)cc1Cl`, the inhibition is -0.203%.

As for `C[C@@H]1CCCCO[C@H](CN(C)S(=O)(=O)c2cccs2)[C@@H](C)CN([C@@H](C)CO)C(=O)c2cc(NC(=O)Nc3ccc4c(c3)OCO4)ccc2O1`, the inhibition was 0.247%.

Turning to `O=C1C(Cl)=C(Oc2ccccc2)C(=O)c2ccccc21`, the inhibition is 4.78%.

Take `CN(C)C(=O)c1ccc(-c2ccccc2[C@@H]2[C@@H](C#N)N(C(=O)C3CCCC3)[C@H]2CO)cc1`: the inhibition is 2.13%.

In the case of `COc1ccc(S(=O)(=O)Nc2ccc3cn[nH]c3c2)cc1[N+](=O)[O-]`, the inhibition was 9.88%.

Consider `COc1ccc(S(=O)(=O)Nc2ccc3c(c2)CC(=O)N([C@@H](C)CO)C[C@@H](C)[C@@H](CN(C)C(=O)Nc2c(C)noc2C)O3)cc1`, for which the inhibition was 1.08%.

For `CC(C)NC(=O)N(C)C[C@H]1Oc2ncc(C#CC3CC3)cc2C(=O)N([C@H](C)CO)C[C@@H]1C`, the inhibition was -0.116%.

As to `COc1ccc2c3c([nH]c2c1)[C@H](CO)N(Cc1ccc(F)cc1)CC31CCN(Cc2ccccn2)CC1`, the inhibition was -3.59%.

Consider `CC(C)(C)S(=O)N1Cc2cc(C(=O)O)nc(-c3cccc(-c4cc5ccccc5o4)c3)c2[C@@H]1CCO` (stereo not given in full), for which the inhibition was 37.1% (active).

Take `COc1ccc(OC)c(NC(=O)Cc2cccs2)c1`: the inhibition was 25.5%.

Regarding `O=C(CCc1nc2sc3c(c2c(=O)[nH]1)CCCC3)NCC(=O)Nc1ccccc1Br`, the inhibition is 36.7% (active).

As for `CN(C)[C@@H]1C(=O)C(C(N)=O)=C(O)[C@@]2(O)C(=O)C3=C(O)c4c(O)ccc(Cl)c4[C@@H](O)[C@H]3C[C@@H]12`, the inhibition is 49.5% (active).

In the case of `O=C(COC(=O)c1cnc(Cl)c(Cl)c1)NCc1ccco1`, the inhibition was 10.4%.

In the case of `O=C(C[C@H]1CC[C@H]2[C@@H](COC[C@@H](O)CN2CC2CCOCC2)O1)NCc1ccc(Cl)cc1`, the inhibition was -3.23%.

In the case of `COc1ccc(NC(=O)c2sc(=O)n(Cc3ccc(S(=O)(=O)N(C)C)cc3)c2C)cc1`, the inhibition was -0.522%.

`CC(C)NC(=O)N(C)C[C@H]1Oc2ccc(NS(C)(=O)=O)cc2CC(=O)N([C@@H](C)CO)C[C@H]1C`: the inhibition is -2.92%.

As for `CNC(=O)COc1ccc(S(=O)(=O)Nc2ccccc2)cc1`, the inhibition was 0.091%.

Take `O=C(C[C@H]1CC[C@H]2NC[C@@H](O)COC[C@@H]2O1)NCCN1CCCC1`: the inhibition is -1.22%.

Take `O=C(Nc1ccccc1C(=O)Nc1ccncc1)c1ccc([N+](=O)[O-])cc1`: the inhibition was -0.84%.

Take `O=C(NC[C@@H]1N[C@@H](CO)[C@H]1c1ccc(-c2cccnc2)cc1)c1cccc(F)c1`: the inhibition was 0.599%.

With `CC1CN(C(=O)c2ccccc2NS(=O)(=O)c2cccc([N+](=O)[O-])c2)CC(C)O1` (stereo not given), the inhibition was 0.082%.

Turning to `O=C(CSc1nc(O)c(Cc2ccccc2)c(=O)[nH]1)Nc1nc2c(s1)CCCC2`, the inhibition was 9.11%.

For the compound `C[C@H](CO)N1C[C@H](C)[C@H](CN(C)C(=O)NC2CCCCC2)Oc2ccc(NC(=O)CCCN(C)C)cc2CC1=O`, the inhibition is 1.62%.

`COc1ccccc1CN1CC[C@@H]2[C@@H](CO)Nc3ccc(C#Cc4ccccc4)cc3[C@@H]21`: the inhibition was 0.663%.

`Oc1c(Cl)cc(Cl)c(Cl)c1Cc1c(O)c(Cl)cc(Cl)c1Cl`: the inhibition was 45.1% (active).

As for `CO[C@H]1CN(C)C(=O)c2cc(NC(=O)Nc3cccc(F)c3)ccc2OC[C@@H](C)N(C)C[C@@H]1C`, the inhibition is -5.35%.

`COc1ccccc1CCNC(=O)C1CCN(C(=O)/C=C/c2ccccc2)CC1`: the inhibition is -1.88%.

In the case of `CCOc1ccc(CCNC(=O)Nc2ccccc2)cc1OCC`, the inhibition was -1.26%.

The values above are taken from PubChem BioAssay AID686996 (Broad Institute, 2013).
